As a reminder, the AC50 is the midpoint of the concentration-response curve, whichever way the signal moves.

AC50 and outcome data for 40 compounds are collected here from PubChem BioAssay (EPA / NIEHS).

Calls of active or inactive are those of the source. The calls were made as follows: active = hit-call score of the fitted dose curve at least 0.9, where 1 is the maximum; inactive = score below 0.9.

Read-out in this experiment: C-C motif chemokine 2 (Homo sapiens) (UniProt P13500)
As to the kind of experiment: BSK_KF3CT_MCP1: BioMAP Diversity Plus: KF3CT Assay for Monocyte Chemoattractant Protein 1 (MCP1/CCL2) Biomarker Activity (AID 2283073). The conditions noted are these: primary human keratinocytes with fibroblasts; actives raise or lower the signal. The procedure:
BSK_KF3CT is a cell-based, multiplexed-readout assay that uses keratinocytes and foreskin fibroblasts, a human skin primary cell co-culture, with measurements taken at 24 hours after chemical dosing in a 96-well plate.BSK_KF3CT_MCP1 is an assay component measured in the BSK_KF3CT assay. It measures MCP-1 antibody related to regulation of gene expression using ELISA technology.Data from the assay component BSK_KF3CT_MCP1 was analyzed into 1 assay endpoint. This assay endpoint, BSK_KF3CT_MCP1, was analyzed with bidirectional fitting relative to DMSO as the negative control and baseline of activity. Using a type of binding reporter, gain or loss-of-signal activity can be used to understand changes in the signaling as they relate to the gene CCL2. Furthermore, this assay endpoint can be referred to as a primary readout, because this assay has produced multiple assay endpoints where this one serves a signaling function. To generalize the intended target to other relatable targets, this assay endpoint is annotated to the cytokine intended target family, where the subfamily is chemotactic factor.
The levels of cell surface (or secreted, indicated by the prefix "s") biomarker endpoints were measured by ELISA. Overt cytotoxicity to cells in confluent adherent cultures (all systems other than the BT system) was assessed by measuring total protein levels using sulforhodamine B (SRB) staining in parallel cultures at the time of biomarker measurements, indicated as SRB endpoints. For proliferation assays for adherent cell types, individual cell types are cultured at sub-confluence and relative cell numbers quantified by SRB staining at time points optimized for each system (48 h: 3C and CASM3C systems; 72 h: BT and HDF3CGF systems; 96 h: SAg system). SRB was performed by staining cells with 0.1% SRB after fixation with 10% TCA and reading wells at 560 nm.Viability and proliferation of PBMC (T cells) was quantified by Alamar Blue reduction for the SAg and BT systems. For PBMC viability (referred to as PBMC Cytotoxicity within the assay endpoint names), cells were plated (75,000/well in a 96-well plate) and then chemical samples added for 1 h before addition of activators, SEB and TSST-1 (20 ng/mL final concentration each). Cells were incubated for 90 h. Then, Alamar Blue (20 uL/well) (Invitrogen, Cat DAL1100) was added for 6 h, and the plates were read with a fluorescence microplate reader at 546/580 nm (excitation/emission). For PBMC proliferation, cells were plated and activated as above but incubated for only 16 h prior to addition of Alamar Blue. Plates were read after 6 h.
On to `CCCN(CCC)c1c([N+](=O)[O-])cc(C(F)(F)F)c(N)c1[N+](=O)[O-]`, for which the concentration at half-maximal activity (AC50) is 30.5 µM (active).
For the compound `CC(=O)S[C@@H]1CC2=CC(=O)CC[C@]2(C)[C@H]2CC[C@@]3(C)[C@@H](CC[C@@]34CCC(=O)O4)[C@H]12`, the result was inactive.
The same measure, in the same setting: the entry for `O=C(c1ccc(O)cc1O)c1ccc(O)cc1O` is “inactive”; for `C#C[C@]1(O)CC[C@H]2[C@@H]3CCC4=CC(=O)CC[C@@H]4[C@H]3CC[C@@]21CC` it is “inactive”.
Consider `CCCN(CCC)C(=O)SCC`, for which the result was inactive.
Turning to `c1ccc(Nc2ccccc2)cc1`, the result was inactive.
`CC(C)(c1ccc(O)cc1)c1ccc(O)cc1`: the outcome was inactive.
Consider `COC(=O)c1ccc(CNS(C)(=O)=O)cc1S(=O)(=O)NC(=O)Nc1nc(OC)cc(OC)n1`, for which the result was inactive.
As to `COC(=O)c1ccccc1S(=O)(=O)NC(=O)Nc1nc(OC(F)F)cc(OC(F)F)n1`, the outcome was inactive.
As for `CC(=O)[C@H]1CC[C@H]2[C@@H]3CCC4=CC(=O)CC[C@]4(C)[C@H]3CC[C@]12C`, the outcome was inactive.
For the compound `COC(=O)c1ccccc1C(=O)O`, the AC50 was 0.726 µM (active).
On to `CCCCC(CC)COC(=O)c1ccccc1C(=O)O` (stereo not given), for which the result was inactive.
For the compound `C[C@]12CC[C@@H]3c4ccc(O)cc4C[C@@H](CCCCCCCCCS(=O)CCCC(F)(F)C(F)(F)F)[C@H]3[C@@H]1CC[C@@H]2O` (stereo not given in full), the result was inactive.
In the case of `CCCCCOC(=O)COc1cc(N2C(=O)C3=C(CCCC3)C2=O)c(F)cc1Cl`, the result was inactive.
The same measure, in the same setting: the value for `CCOC(=O)C(C)Oc1ccc(Oc2nc3ccc(Cl)cc3o2)cc1` (stereo not given) was “inactive”; that for `C=CCOC(Cn1ccnc1)c1ccc(Cl)cc1Cl` (stereo not given) was “inactive”; that for `N[C@@H](Cc1cc(I)c(Oc2ccc(O)c(I)c2)c(I)c1)C(=O)O` was “inactive”.
Consider `OB(O)O`, for which the outcome was inactive.
As to `CCOC(=O)c1ccc(O)cc1`, the outcome was inactive.
Consider `COc1nc(C)nc(NC(=O)NS(=O)(=O)c2ccccc2OCCCl)n1`, for which the result was inactive.
On to `Oc1ccc(C(c2ccc(O)cc2)C(Cl)(Cl)Cl)cc1`, for which the AC50 was 20 µM (active).
Consider `COC(=O)CSc1cc(N=c2sc(=O)n3n2CCCC3)c(F)cc1Cl`, for which the outcome was inactive.
Regarding `CSC(=O)c1cccc2nnsc12`, the result was inactive.
The same measure, in the same setting: the value for `CCOC(=O)C(C)Oc1ccc(Oc2cnc3cc(Cl)ccc3n2)cc1` (stereo not given) was “inactive”.
As for `c1ccc2[nH]c(-c3cscn3)nc2c1`, the result was inactive.
Still for that read-out and setting: the value for `CCCCOC(=O)C(C)Oc1ccc(Oc2ccc(C(F)(F)F)cn2)cc1` (stereo not given) was “inactive”.
Turning to `CCN(CC)C(=O)c1cccc(C)c1`, the outcome was inactive.
As to `COC(=O)c1cccc(C)c1S(=O)(=O)NC(=O)Nc1nc(OCC(F)(F)F)nc(N(C)C)n1`, the result was inactive.
Consider `CCNc1nc(N)nc(Cl)n1`, for which the outcome was inactive.
As to `CC1(C)C(C=C(Cl)Cl)C1C(=O)OCc1cccc(Oc2ccccc2)c1` (stereo not given), the outcome was inactive.
For the compound `COC(=O)c1c(Cl)nn(C)c1S(=O)(=O)NC(=O)Nc1nc(OC)cc(OC)n1`, the outcome was inactive.
Turning to `CC(C)CCCCCCc1ccc(O)cc1`, the AC50 is 8.65 µM (active).
As to `C[C@]12C[C@H](O)[C@H]3[C@@H](CCC4=CC(=O)CC[C@@]43C)[C@@H]1CC[C@@H]2C(=O)CO`, the result was inactive.
Take `O=C(O)C1(C(=O)Nc2ccc(Cl)cc2Cl)CC1`: the outcome was inactive.
`CCCCOC(=O)[C@@H](C)Oc1ccc(Oc2ccc(C(F)(F)F)cn2)cc1`: the outcome was inactive.
As for `CCC(C)OC(=O)N1CCCCC1CCO` (stereo not given), the result was inactive.
With `CCOC(=O)NCCOc1ccc(Oc2ccccc2)cc1`, the AC50 is 4.43 µM (active).
As for `CCCCCCC(C)OC(=O)COc1nc(F)c(Cl)c(N)c1Cl` (stereo not given), the result was inactive.
Same read-out and setting: the entry for `S=C(S)NCCNC(=S)S.[Mn+2].[S-]C([S-])=NCCN=C([S-])[S-].[Zn+2]` is “inactive”; for `CC(C)(C)[C@@H](O)[C@@H](Cc1ccc(Cl)cc1)n1cncn1` it is “inactive”.
